An excerpt weighted towards active compounds, which were near 3.5% of everything screened.
Bead autofluor: counter-screen for toxin protease inhibitors: compound fluorescence; compound autofluorescence counterscreen, microsphere flow cytometry; hits give high values; fluorescence intensity (test concentration not listed); 3.1% of 360,000 active; in the data active = fluorescence intensity above about 16000; inconclusive = no clear call, values can overlap the other calls
Anthrax LF prot: blocks Bacillus anthracis lethal factor protease; P15917; multiplex microsphere protease cleavage assay, LF; inhibition, % at 10 µM; 0.12% of 360,000 active; AID 588501
BoNT-A LC inh2: blocks Botulinum neurotoxin A light chain protease. multiplex microsphere protease substrate cleavage, flow cytometry. inhibition, % at 10 µM. 0.17% of 360,000 active
BoNT F protease: blocks Botulinum neurotoxin F light chain protease; Multiplex microsphere protease cleavage assay, flow cytometry; inhibition, % at 10 µM; 0.22% of 360,000 active; in the data active = inhibition above about 35%, passing the limit was not always enough; inconclusive = no clear call, values can overlap the other calls
Hits are given with their value; 0 = inactive; ? = inconclusive. Cut-off read from the data, not from the text of the source, unless noted: active = inhibition above about 30%; inconclusive = no clear call, values can overlap the other calls; inactive = below that.

SMILES	Bead autofluor	Anthrax LF prot	BoNT-A LC inh2	BoNT F protease
CCN(CC)S(=O)(=O)c1cccc(-c2nnc(SCC(=O)NC3CCCCCCC3)n2N)c1	21228	0	0	0
CCN1C(=O)[C@H]2[C@@H](c3ccc(C(F)(F)F)cc3)N[C@]3(CCCN(Cc4ccc(F)cc4)C3=O)[C@H]2C1=O	0	0	0	0
Cc1cc(C)n2nc(SCC(=O)NC(=O)c3ccccc3Cl)nc2n1	0	0	0	0
Cc1ccccc1C(=O)N1CCC(C(=O)N2CCN(S(=O)(=O)c3ccccc3F)CC2)CC1	0	0	0	0
Cc1nn(C)c(=O)n1-c1ccc(Oc2ccccc2)cc1	21312	0	0	0
CCOc1ccc(NS(=O)(=O)c2c(C)nc3sc(CC)nn3c2=O)cc1	0	0	0	0
Cc1cc(C)cc(CC2CC(=O)N(c3ccc(Cl)cn3)C2=O)c1 (stereo not drawn)	22513	0	0	0
O=C(OCCN1CCN(C2=NS(=O)(=O)c3ccccc32)CC1)c1ccccc1F	0	0	0	0
CC(C)C(NC(=O)Nc1ccccc1)C(=O)Nc1cccc(S(=O)(=O)N(C)C)c1 (stereo not drawn)	0	0	0	0
COc1ccc(C2C(=O)N(CCc3ccccc3)CC(=O)N2C2CCCC2)cc1 (stereo not drawn)	23925	0	0	0
COc1cc(CN=C(C)c2c(O)n(C)c(=O)n(C)c2=O)cc(OC)c1	0	0	0	0
COc1cnc(-c2ccccn2)nc1Oc1ccccc1Cl	0	0	0	0
CC1(C(=O)NCC2CCOCC2)Cc2c(-c3cccc(C(F)(F)F)c3)ccnc2O1 (stereo not drawn)	0	0	0	0
O=C(Oc1c(Cl)cc(Cl)c2cccnc12)N1CCCCC1	21476	0	?	0
O=C(CCN1CCCCC1)Nn1c(=S)[nH]c2ccccc2c1=O	23257	0	?	0
C1CCC2(CC1)C1=C(CCCC1)Nc1nnnn12	24281	0	0	0
CC(=NCCCN1CCOCC1)c1c(O)[nH]c(=O)[nH]c1=O	20875	0	0	0
O=C(OCCN=C1NS(=O)(=O)c2ccccc21)C1CC(=O)N(c2ccc3ccccc3c2)C1 (stereo not drawn)	19051	0	?	0
COC(=O)Cn1c(C(O)c2ccccc2)nc2ccccc21 (stereo not drawn)	0	0	0	0
Cc1ccccc1OCCSc1nnc(-c2ccncc2)n1C	19279	0	0	0
O=[N+]([O-])c1ccc(O)c(/C=N/NC2=NS(=O)(=O)c3ccccc32)c1	0	0	0	41
O=C(Nc1cc(Cl)ccc1-n1cncn1)C1CC1	0	0	0	0
COc1cc(-c2nc3cc(C)ccn3c2NC2CCCCC2)ccc1-c1ccc(C(C)=O)cc1	23646	0	0	0
COc1ccc(N2CCN(C(=O)c3ccc(CS(=O)(=O)c4ccc(OC)cc4)o3)CC2)cc1	0	0	0	0
CN(CC(=O)Nc1ccccc1Cl)CC(=O)Nc1cccc2ccccc12	0	0	0	0
SMILES	Bead autofluor	Anthrax LF prot	BoNT-A LC inh2	BoNT F protease
COC(=O)[C@H](Cc1ccccc1)N(C)S(=O)(=O)c1cccc(S(=O)(=O)N(C)[C@@H](Cc2ccccc2)C(=O)OC)c1	0	0	0	0
COc1ccccc1CNC(=O)CSc1nc(-c2ccccc2)cn1N	0	0	0	0
COC(=O)[C@@]1(C)[C@H]2C(=O)N(C)C(=O)[C@H]2[C@H]2CN=C(SCc3ccc(Cl)cc3)N21	0	0	0	0
CC(C)N1CCc2c(sc(NC(=S)NC(=O)c3ccccc3)c2C#N)C1	0	0	32.2	0
CCOCCCn1c(=N)c(C(=O)NCCN2CCOCC2)cc2c(=O)n3cccc(C)c3nc21	22990	0	0	0
COCCn1nnnc1CN(Cc1ccco1)Cc1cc2cc3c(cc2[nH]c1=O)OCO3	23147	0	0	0
N#Cc1cc(Sc2ccccn2)c(Sc2ccccn2)cc1C#N	17696	0	0	0
COc1ccccc1N1CC=C(c2cccc([N+](=O)[O-])c2)NC1=O	0	0	0	0
CCN1CCN(C(=O)c2ccc3c(=O)n(Cc4ccccc4OC)c(=S)[nH]c3c2)CC1	18735	0	0	0
O=C(COC(=O)c1cc(S(=O)(=O)N2CCOCC2)ccc1O)NCc1ccc2c(c1)OCO2	0	0	0	0
CCc1cc2c(SCC(=O)c3ccccc3)ncnc2s1	0	0	0	0
CCCCN(CCCNC(=S)NCCCc1cnc[nH]1)c1ccc(Br)cn1	0	0	0	0
O=C1CSC(c2cn(-c3ccccc3)nc2-c2cc3ccccc3oc2=O)N1Cc1ccco1 (stereo not drawn)	23471	0	?	0
COCCNC(=O)C1(C)CCCN(Cc2ccc(Cl)nc2)C1 (stereo not drawn)	0	0	0	0
Cc1oc(-c2ccccc2F)nc1CSCC(=O)NC1CC1	0	0	0	0
CCCCN(C(=O)COc1ccc(F)cc1)c1c(N)n(CC(C)C)c(=O)[nH]c1=O	0	0	0	0
CCN(CC(=O)Nc1c(F)cccc1F)C(=O)CSc1nc(C)cc(C)n1	0	0	0	0
CCN(CCNC(=O)C1CCN(Cc2nc(-c3ccc(Cl)cc3)oc2C)CC1)c1ccccc1	22915	0	0	0
Cc1cc2c(c(=O)n1CCN(C)C)C(c1ccc(Cl)cc1)C(C#N)=C(N)O2 (stereo not drawn)	24829	0	?	0
CCOC(=O)c1ccccc1NC(=O)Cc1ccc(S(=O)(=O)N2CCCC2)s1	0	0	0	0
CCc1ccc(NC(=O)C(CC)Sc2nc3cc4c(cc3c(=O)n2Cc2ccco2)OCO4)cc1 (stereo not drawn)	20624	0	?	0
Cc1ccc(NC(=O)CCC(=O)OCC(=O)c2ccc(Oc3ccc([N+](=O)[O-])cc3)cc2)c(C)c1	17075	0	0	0
COc1ccc(C(=O)Nc2ccc(S(=O)(=O)N3CCN(C)CC3)cc2)cc1	0	0	0	0
CCOc1cccc(NC(=O)C(Cc2cccs2)c2nn[nH]n2)c1 (stereo not drawn)	20016	0	0	0
Cc1cc(C(C)(C)C)cc(S(=O)(=O)Nc2ccc(O)c(C(=O)O)c2)c1C	20140	0	?	0
SMILES	Bead autofluor	Anthrax LF prot	BoNT-A LC inh2	BoNT F protease
O=C(CCC(=O)Nc1ccc(F)cc1)N/N=C/c1cccs1	0	0	0	0
COc1ccc(N(CC(=O)NCc2ccco2)S(=O)(=O)c2ccc(OC)c(OC)c2)cc1	22427	0	?	0
Cc1ccoc1C(=O)N1CCN(C(=O)c2occc2C)CC1	0	0	0	0
CNC(=O)c1sc(-c2ccccc2)nc1C	0	0	0	0
O=C(c1ccc(F)cc1F)N1CCN(S(=O)(=O)c2ccc3c(c2)OCCO3)CC1	0	0	0	0
Cc1c([N+](=O)[O-])c(C(=O)N2CCCC2)nn1C	22515	0	0	0
CCN(CC)C(=O)CSc1nnc(-c2ccc(S(=O)(=O)N3CCCC3)cc2)o1	22144	0	?	0
CCSCCNC(=O)c1cc(-n2cnnc2)ccc1Cl	21120	0	?	0
COc1cc(S(=O)(=O)N(Cc2ccccc2)CC2CCCO2)ccc1-n1cnnn1 (stereo not drawn)	0	0	0	0
Cc1ccc(Oc2ncnc(N)c2[N+](=O)[O-])cc1	0	0	0	0
